Drawing on PubChem BioAssay (NCI), this text covers growth for 40 compounds.

SMILES strings stand for the structures. Compounds without any hit were thinned out: in the full panel of roughly 83,000, 20% have a hit.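 Interpretation: 100, growth as untreated; towards 0, rising growth inhibition; 0, no net growth; 0 to -100, cell death. Compounds scoring below 10 were considered active.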 Values without a mark were called inactive. Active and inactive are the calls of the source.

This assay has as its system NCI-H226 lung. Put plainly: NCI-60 one-dose screen, 48 h (100 = growth as untreated, 0 = no growth, -100 = all killed). Particulars: 10 µM unless noted. The method, then: Growth inhibition of the NCI-H226 human Non-Small Cell Lung tumor cell line is measured as a screen for anti-cancer activity. Cells are grown in 96 well plates and exposed to the test compound for 48 hours. Compounds are tested at a single concentration, which is 10^-5 M for most compounds. The reported endpoint is percent growth (GI% or GIPRCNT), where numbers from 0 - 100% represent growth inhibition, and numbers from -100% - 0 represent cell death. For example, a value of 40 represents 60% growth inhibition. A value of 0 means no net growth occurred over the course of the experiment. A value of -40 indicates 40% of cells at the beginning of the experiment died by the end of the experiment. A value of -100 means all cells are dead at the end of the experiment.
NCI-60 Human Tumor Cell Lines Screen was performed using the standard one-dose NCI protocol, which is described in more detail at https://dtp.cancer.gov/discovery_development/nci-60/default.htm.
Compounds with GIPRCNT values below 10 were considered active. Activity score was based on GIPRCNT using the following formula: […]
Score is 0 for GIPRCNT values of 100 or above, 50 for GIPRCNT values of 0, and 100 for GIPRCNT values of -100.
For the compound `CCCCCc1c(C)[nH]c(/C=C2\N=C(c3ccc[nH]3)C=C2Oc2ccc(Cl)cc2)c1C`, the growth was 11.9% [100 µM].

With `CCOC(=O)N1CCC(N=C2CSc3nnc(-c4cc(C(F)(F)F)cc(C(F)(F)F)c4)n3N2)CC1`, the growth is 29.4%.

Take `NC(=O)c1cc(Br)cc(Br)c1NS(=O)(=O)c1ccccc1`: the growth is 95.3%.

Take `CN1CCN(c2nc3scc(-c4ccccc4)c3c(=O)[nH]2)CC1`: the growth was 98.6%.

Turning to `Cc1ccc2nc3c(n2c1)C(=O)C(=O)c1ccccc1-3`, the growth is -44.1% (active).

In the case of `COc1ccc([N+](=O)[O-])c(S(=O)(=O)c2ccc(Cl)cc2)n1`, the growth was 91.2%.

As for `COc1ccc(C(=O)COc2ccc(/C=C3\Oc4ccc5ccccc5c4C3=O)cc2)cc1`, the growth was 107%.

In the case of `CC(NC(N)=S)c1ccccc1` (stereo not given), the growth is 101%.

Turning to `Nc1c(C(=O)Nc2cccc(Cl)c2)sc2nc3c(cc12)C(O)CCC3` (stereo not given), the growth is 62.3%.

Consider `NC(=NCCCCCCN=C(N)/N=C(\N)Nc1ccc(Cl)cc1)/N=C(\N)Nc1ccc(Cl)cc1`, for which the growth was -9.31% (active).

Turning to `COc1cccc(N2CCN(c3cccc(C)n3)CC2)c1`, the growth was 105%.

On to `CCOC(=O)C1C(=O)NC(C(=O)OCC)(C(=O)OCC)C1CC` (stereo not given), for which the growth is 97.7%.

For `O=C(O)C1CCN(S(=O)(=O)c2ccc(-c3ccccc3)cc2)CC1`, the growth was 90.6%.

Turning to `COc1ccc(C2=NN(C(C)=O)C(c3cccc(Nc4ccnc5cc(Cl)ccc45)c3)C2)cc1` (stereo not given), the growth was 74.5%.

As for `COc1ccc(C2=NN(C(N)=S)C(c3ccc4c(c3)OCO4)C2)cc1` (stereo not given), the growth is 58.2%.

Take `O=C(CN1CCN(c2ccc(Cl)cc2)CC1)N1CCN(c2nnc(-c3ccc(Cl)cc3)c(-c3ccc(Cl)cc3)n2)CC1`: the growth is 62%.

`NS(=O)(=O)c1ccc(-n2ncc3c(SCc4ccccc4)ncnc32)cc1`: the growth is 99.8%.

On to `O=C(COc1cccc(/C=C2\Oc3ccc4ccccc4c3C2=O)c1)c1ccc([N+](=O)[O-])cc1`, for which the growth was 85.8%.

Consider `O=c1sc2ncnc3ncn1c32`, for which the growth is 61.4%.

Take `Clc1ccc2[nH]cc(-c3cncn3CCc3ccccc3)c2c1`: the growth is 47.9%.

With `CCSc1nc(-c2cccs2)n2nc(-c3ccco3)cc2n1`, the growth was 94.9%.

For the compound `c1ccc2nc(N/N=C3\CCCCC3C3CCCCC3)ccc2c1` (stereo not given), the growth was 53.8%.

As for `COc1ccc2c(c1)c(CC(=O)[Se]C)c(C)n2C(=O)c1ccc(Cl)cc1`, the growth is -34% (active).

On to `O=C(Nc1ccc(Cl)cc1)Nc1nc2ccc(OC(F)(F)F)cc2o1`, for which the growth was 107%.

For `CC1C(=O)NC2=Nc3ccccc3C(=O)NN21` (stereo not given), the growth is 92.9%.

As to `CC(C)=CCNc1ncnc2c1ncn2C1OC(COP(=O)(O)O)C(O)C1O` (stereo not given), the growth is 45.7%.

With `CN(C)CCCNc1nn2c(=O)c3ccccc3nc2c2ccccc12`, the growth was 53.4%.

As to `CC1=C([Se]CC(OC(=O)[C@@H](CSSC(C)(C)C)NC(=O)C(C)(C)C)C(=O)NCCCCCC(=O)OCc2ccccc2)C(=O)c2ccccc2C1=O` (stereo not given in full), the growth is 3.19% (active).

With `CCOC1Oc2ccccc2C(=O)/C1=N/c1nccs1` (stereo not given), the growth is 84%.

With `COc1ccc2[nH]c(=O)c(CNc3ccc(Nc4nccc(-c5ccc(Cl)cc5)n4)cc3)cc2c1`, the growth is 91.7%.

As to `COc1ccc(C(=O)COc2cccc(/C=C3\COc4ccc5ccccc5c4C3=O)c2)cc1`, the growth was 72.7%.

For `N#Cc1c(-c2ccc(F)cc2)n2c(nc1=O)SC(=O)C2=O`, the growth is 87.2%.

Turning to `CC[C@@H](C)/C=C(C)/C=C/C(=O)c1c(O)c(-c2ccc(O)cc2)cn(OC2CC(=O)CCC(C)OC(=O)CC2O)c1=O` (stereo not given in full), the growth was 15.8%.

In the case of `COc1cnc2c(c1)C(=O)c1c-2n(CCCNC2=NCCS2)c(=O)c2cc(F)ccc12`, the growth was 3.93% (active).

As for `CC(=O)Nc1c(Cl)cc2c(c1Cl)Cc1ccccc1-2`, the growth is 90.7%.

For `CC(C)Sc1nc(-c2ccc(Br)cc2)c(C#N)c(N2CCCCC2)n1`, the growth was 100%.

As for `CCN1CCN(c2nc(NNC(=O)Cc3ccccc3)nc(N3CCN(C(c4ccccc4)c4ccccc4)CC3)n2)CC1`, the growth is 95%.

Regarding `COc1cc2c(cc1OC)C(=O)/C(=C/c1cccc(OCC(=O)c3ccccc3)c1)C2`, the growth was 86.1%.

In the case of `CNNc1ncnc2c1cnn2-c1ccc(S(N)(=O)=O)cc1`, the growth was 91.3%.

`Cc1ccc(C2=NNC(c3sc(Cl)nc3Cl)C2)cc1` (stereo not given): the growth was 84.7%.
